From PubChem BioAssay (NCATS)
Records with an inconclusive call do not appear. Activity calls are given as the source filed them. Calls follow the shape of the dose curve; as a rule, active = well fitted curve in the direction sought with a large enough effect; inconclusive = small, poorly fitted or top-dose-only effect, or another doubt; inactive = no such curve, though single readings can be large; an effect the other way counts as inactive or inconclusive.

Assays:
[1] = biological target: Aldehyde dehydrogenase, mitochondrial (Homo sapiens) (UniProt P05091); assay: qHTS for Inhibitors of the Aldehyde Dehydrogenase Family (ALDH2) Primary screen (AID 2061308);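 also: plate controls were vehicle for no effect and reference inhibitor for full effect; nearly all actives have a fitted effect of over 55% in size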
[2] = biological target: Retinaldehyde dehydrogenase 3 (Homo sapiens) (UniProt P47895); assay: qHTS for Inhibitors of the Aldehyde Dehydrogenase Family (ALDH1A3) Validation screen (AID 2061312); also: % is scaled to controls: 0 for no effect and ±100 for the full control effect; nearly all actives have a fitted effect of over 45% in size
[3] = biological target: Retinaldehyde dehydrogenase 3 (Homo sapiens) (UniProt P47895); assay: qHTS for Inhibitors of the Aldehyde Dehydrogenase Family (ALDH1A3) Primary screen (AID 2061315);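 also: plate controls were DMSO vehicle for no effect and reference inhibitor for full effect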
[4] = BET inhibitor-based combinations targeting novel dependencies in MECOM-rearranged (r) AML: SET-2 cell line (AID 2202231); details: SET-2 AML cells viability, CellTiter-Glo luminescence, 48 h; viability: hits give low values, concentration not given here; also: nearly all actives have a fitted effect of over 35% in size; also: potency is read from the fitted curve at half-maximal effect;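 as to viability: plate controls were DMSO treated cells for no effect and wells without cells for full effect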
Procedure, shortened: (§1)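 Viability of cells (500 per well) is scored by luminescent CellTiter-Glo at 48 hr post-dosing. Eleven-point titrations are normalized to DMSO and empty controls and reduced to AUC values.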

[5] = BET inhibitor-based combinations targeting novel dependencies in MECOM-rearranged (r) AML: OCI-AML3 cell line (AID 2202232); details: Potency: OCI-AML3 viability; also: nearly all actives have a fitted effect of over 35% in size; also: potency is read from the fitted curve at half-maximal effect
Procedure, shortened: as §1

[6] = BET inhibitor-based combinations targeting novel dependencies in MECOM-rearranged (r) AML: MV-4-11 cell line (AID 2202233); also: nearly all actives have a fitted effect of over 45% in size; also: potency is read from the fitted curve at half-maximal effect
Procedure, shortened: (§2)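 Using pin-tool transfer, drugs were added in 11 doses to cells (500/well), incubated 48 hr, and assessed with CellTiter-Glo. Z-AUC is a mean-centring transformation applied separately to each screened line.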

[7] = BET inhibitor-based combinations targeting novel dependencies in MECOM-rearranged (r) AML: HNT-34 cell line (AID 2202234); also: nearly all actives have a fitted effect of over 35% in size; also: potency is read from the fitted curve at half-maximal effect
Procedure, shortened: as §2

[8] = BET inhibitor-based combinations targeting novel dependencies in MECOM-rearranged (r) AML: UCSD-AML1 cell line (AID 2202235); also: nearly all actives have a fitted effect of over 40% in size; also: potency is read from the fitted curve at half-maximal effect
Procedure, shortened: as §2

[9] = BET inhibitor-based combinations targeting novel dependencies in MECOM-rearranged (r) AML: AML-194 cell line (AID 2202237; also: nearly all actives have a fitted effect of over 40% in size; also: potency is read from the fitted curve at half-maximal effect)
Procedure, shortened: as §1

[10] = BET inhibitor-based combinations targeting novel dependencies in MECOM-rearranged (r) AML: AML-191 cell line (AID 2202236; also: nearly all actives have a fitted effect of over 35% in size; also: potency is read from the fitted curve at half-maximal effect)
Procedure, shortened: as §1

Cn1c2ccc(NC(=O)c3ccccc3)cc2c(=O)n2nc(C(=O)O)cc12
inactive: Potency [1] | Potency [2] | Potency [3]

CN1CCOC(c2ccccc2)c2ccccc2C1 (stereo not given)
inactive: Potency [1] | Potency [2] | Potency [3]

C[C@]12CC[C@@H]3c4ccc(OC(=O)c5ccccc5)cc4CC[C@H]3[C@@H]1CC[C@@H]2O
inactive: Potency [1] | Potency [2] | Potency [3]

CC(C)NC(=O)c1ccc(C#Cc2ccncc2)cn1
inactive: Potency [1] | Potency [2] | Potency [3]

CN(C)C1CCN(C(=O)c2ccc(NC(=O)Nc3nc(N4CCOCC4)nc(N4CCOCC4)n3)cc2)CC1
inactive: Potency [1] | Potency [2] | Potency [3]
active: Potency [4] 5250 nM | Potency [5] 132 nM | Potency [6] 105 nM | Potency [7] 105 nM | Potency [8] 296 nM | Potency [9] 590 nM

CCOc1nc2c(N)ncnc2n1CC
inactive: Potency [1] | Potency [2] | Potency [3]

CC1=C(/C=C/C(C)=C\C=C\C(C)=C/C(=O)O)C(C)(C)CCC1
inactive: Potency [1] | Potency [2] | Potency [3]

COCCOc1nc(-c2ccc(Cl)c(Cl)c2)n(-c2ccc(NC(=O)CCl)cc2)n1
inactive: Potency [1] | Potency [2]
active: Potency [4] 1860 nM | Potency [5] 2090 nM | Potency [6] 5250 nM | Potency [7] 662 nM | Potency [8] 1320 nM | Potency [10] 1050 nM

O=C(O)c1cccc(S(=O)(=O)N2CCc3ccccc3C2)c1
inactive: Potency [1] | Potency [2] | Potency [3]

OC(c1ccc(-c2ccc(CN3CCN(Cc4ccncc4)CC3)cc2)c(F)c1)(C(F)(F)F)C(F)(F)F
active: Potency [6] 8330 nM | Potency [10] 9340 nM
inactive: Potency [1] | Potency [2] | Potency [3] | viability [4] 101% | Potency [7] | Potency [9]

CC(C)(C)C(=O)C(Oc1ccc(Cl)cc1)n1ccnc1 (stereo not given)
inactive: Potency [1] | Potency [2] | Potency [3]

O=C(Nc1ncc(-c2cc(C(F)F)nn2-c2c(Cl)cccc2Cl)s1)C1CC1
active: Potency [4] 1050 nM | Potency [5] 833 nM | Potency [6] 1050 nM | Potency [7] 742 nM | Potency [8] 833 nM | Potency [10] 934 nM | Potency [9] 742 nM
inactive: Potency [1] | Potency [2] | Potency [3]

CC(C)(OCc1nn(Cc2ccccc2)c2ccccc12)C(=O)O
inactive: Potency [1] | Potency [2] | Potency [3] | viability [4] 104% | Potency [5] | Potency [6] | Potency [7] | Potency [8] | Potency [10] | Potency [9]

C/C=C/CC(C)C(O)C1C(=O)NC(CC)C(=O)N(C)CC(=O)N(C)C(CC(C)C)C(=O)NC(C(C)C)C(=O)N(C)C(CC(C)C)C(=O)NC(C)C(=O)NC(C)C(=O)N(C)C(CC(C)C)C(=O)N(C)C(CC(C)C)C(=O)N(C)C(C(C)C)C(=O)N1C (stereo not given)
inactive: Potency [1] | Potency [2] | Potency [3]

CC(=O)[C@H]1CC[C@H]2[C@@H]3C=CC4=CC(=O)CC[C@@]4(C)[C@@H]3CC[C@]12C
inactive: Potency [1] | Potency [2] | Potency [3]
